Measurements as given in PubChem BioAssay.

assay: P. aeruginosa biofilm formation inhibitors, primary screen, strain PAO1, LB-PBS medium, absorbance 600 nm (AID 1176); also: test concentration not given here; conditions: P. aeruginosa PAO1 growth/biofilm, A600, 12 h; higher = more signal; call rule not given here

z-score, inactive:
CCCCC(O)C1C=CC2C(=O)N(C)C(=O)C2N1Nc1ccccc1 (stereo not given) 1.22
O=C1C2C=CC(C(O)c3cccs3)N(Nc3ccccc3)C2C(=O)N1c1ccccc1 (stereo not given) 1.06
COC(=O)[C@@]1(Cc2ccccc2)[C@@H]2[C@@H](CC(=O)[C@H]2CC(=O)C(=O)N(C)C)CN1C(=O)c1ccccc1 0.535
CC=CC(O)C1C=CC2C(=O)N(C)C(=O)C2N1NC(=O)OC(C)(C)C (stereo not given) -0.0625
CN(C)C(=O)[C@]1(Cc2ccccc2)N=C(c2ccc(OCCCO)cc2)O[C@@H]1c1ccccc1 -0.304
C=CCC(OC(C)=O)[C@@H]1[C@@H](N(Cc2cccc3ccccc23)C(=O)c2ccc(-c3ccccc3)cc2)c2cc(OCCCO)ccc2N1C(=O)c1ccc2ccccc2n1 (stereo not given in full) 0.35
C=CCC(OC(C)=O)[C@@H]1[C@@H](N(Cc2ccc(-c3ccccc3)cc2)C(=O)c2ccc(-c3ccccc3)cc2)c2cc(OCCCO)ccc2N1C(=O)c1ccc2ccccc2n1 (stereo not given in full) 0.149
NC(=O)NCC#Cc1ccc2c(c1)[C@]1(C(=O)N2)[C@H](C(=O)N2CCCCCCC2)[C@H]2C(=O)O[C@H](c3ccccc3)[C@H](c3ccccc3)N2[C@@H]1c1ccc(O)cc1 1.92
C=CCC(OC(C)=O)[C@@H]1[C@@H](N(Cc2ccc(-c3cccc(C(F)(F)F)c3)o2)C(=O)Cc2ccc(F)cc2)c2cc(OCCCO)ccc2N1C(=O)c1ccc2ccccc2c1 (stereo not given in full) -0.194
O=C1C2C=CC(C(O)c3ccc([N+](=O)[O-])cc3)N(Nc3ccccc3)C2C(=O)N1c1ccccc1 (stereo not given) 0.791
